Our source for the outcome values is PubChem BioAssay AID1053125 (Broad Institute, 2014).

Measured potencies and affinities stand elsewhere. Calls of active or inactive are those of the source.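 How the source made its calls: active means viability loss whose fitted half-maximal concentration is at most twice the top valid tested dose; inconclusive means flat curve with 30 to 70% loss, or poor fit; inactive means the rest.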

The experiment in a line: HepG2 cell cytotoxicity, dose response, cytotoxicity control, ATP luminescence, cherry-pick, set 6 (AID 1053125).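 Further: negative values mean loss of viability signal.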 The conditions noted are these: HepG2 viability, ATP luminescence (CellTiter-Glo), 72 h; series mostly up to 26 µM.
For the compound `N#C/C(=C\c1ccco1)C(=O)Nc1cccc2ncccc12`, the call was inactive. For `Cc1cccn2c(=O)c3cc(C(=O)NCCN4CCOCC4)c(=N)n(CCc4ccccc4)c3nc12`, the result was inactive.

With `CCc1cccc(OC2OC(CO)C(O)C(O)C2NC(C)=O)c1` (configuration not stated), the compound was called inactive.

Turning to `CCn1c2ccccc2c(=O)c2ccccc21`, the compound was classed as inactive. In the case of `CSCCC1(C(=O)O)NC(c2ccccc2O)C2C(=O)N(C(C)C)C(=O)C21` (configuration not stated), the call was inactive. Then `CC1CC(C)CN(CCCNC(=O)CCC(=O)N2CC(C)Oc3ccccc32)C1` (configuration not stated), with “inactive”; and `O=C(NCc1nnnn1-c1ccc(Cl)cc1)C1CC(=O)N(c2ccc(F)cc2)C1` (configuration not stated), with “inactive”. Regarding `Cc1oc(/N=C/c2ccc(O)cc2O)c(C#N)c1C`, the compound was classed as inactive. On to `CC(=O)c1cc2c(ccc3ccccc32)oc1=O`, for which the compound was called inactive. For `COC(=O)c1cc(=O)n(Cc2ccc3c(c2)OCO3)c(=Nc2ccc(F)c(Cl)c2)s1`, the result was inactive.

Turning to `Cc1cccn2c(=O)c3cc(C(=O)NCCc4ccccc4)c(=N)n(CCCn4ccnc4)c3nc12`, the outcome was inactive. Take `N#Cc1c(NCCCO)nc(NCc2ccccc2)c2c1CCN(Cc1ccccc1)C2`: the outcome was inactive. Turning to `O=C(O)C1=CC[C@@H](c2ccc(Cl)cc2)N(S(=O)(=O)c2ccc(Cl)cc2)[C@H]1c1ccc(F)cc1`, the compound was classed as inactive. As for `CCN(CC)CCCNc1nc(C)cc(COC)c1C#N`, the result was inactive.

`COc1ccc(C(=O)Oc2cc(N)n(S(=O)(=O)c3ccccc3)n2)cc1`: the outcome was inactive. As to `Cc1cc(OC(=O)c2ccccc2Cl)ccc1N1C(=O)CCC1=O`, the compound was called inactive. For the compound `COc1ccc(C2C(C#N)=C(N)Oc3cc(O)ccc32)cc1Cl` (configuration not stated), the compound was called inactive.
